# From PubChem BioAssay
# Sampled rows, rich in hits. Any-hit rate of the full collection: about 19%.
# TDP1 inh – inhibitors of human tyrosyl-DNA phosphodiesterase TDP1 | recombinant TDP1, AlphaScreen DNA substrate cleavage | Potency, µM (highest dose often 130 µM), inactives show at the highest dose activity change, negative = inhibition, hits mostly inhibitors | 350,000 compounds, 0.28% hits; note: nearly all actives have a fitted effect of over 40% in size
#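 AlphaScreen read-out: signal falls as enzyme removes the 3' tyrosine-FITC from a 5'-biotinylated DNA oligo (15 nM, 5 min, RT). Enzyme was E. coli-made recombinant Tdp1 at 1 nM, exposed to compound for 15 min beforehand; beads 10 ug/ml, 10 min.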
# RORg inh – ROR gamma (mouse) transcription inhibition; P51450; Drosophila S2 Gal4-RORgamma UAS-luciferase reporter, 20 h; Potency, µM (titrated, usually from 53.6 µM), inactives show top-dose activity change, negative = inhibition, actives largely listed as inhibitors; 310,000 compounds, 5.4% hits; AID 2551; note: nearly all actives have a fitted effect of over 60% in size
# Target sequence (P51450 whole entry, looked up, the tested form may be a part): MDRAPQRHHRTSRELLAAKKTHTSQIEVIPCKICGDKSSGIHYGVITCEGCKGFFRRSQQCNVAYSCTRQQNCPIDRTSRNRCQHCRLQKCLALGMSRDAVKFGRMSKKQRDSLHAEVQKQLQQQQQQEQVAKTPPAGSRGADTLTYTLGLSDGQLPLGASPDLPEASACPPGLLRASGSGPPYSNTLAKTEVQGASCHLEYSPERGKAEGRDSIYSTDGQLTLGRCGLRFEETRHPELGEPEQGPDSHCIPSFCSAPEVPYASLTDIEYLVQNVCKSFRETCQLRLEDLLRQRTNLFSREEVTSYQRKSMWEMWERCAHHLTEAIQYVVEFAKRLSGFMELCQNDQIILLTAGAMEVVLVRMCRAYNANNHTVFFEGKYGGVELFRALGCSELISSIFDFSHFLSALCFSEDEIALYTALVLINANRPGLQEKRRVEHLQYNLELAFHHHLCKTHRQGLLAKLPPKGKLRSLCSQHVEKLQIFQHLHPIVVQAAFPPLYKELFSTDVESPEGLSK
#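 Drosophila S2 cells stably expressing Gal4-DBD/mouse RORγ fusion under metallothionein promoter plus UAS-luciferase; compound 1 h, then 700 uM CuSO4 induction for 20 h at ambient temperature; inhibition read as reduced luminescence.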
# VP16 counter – Gal4-VP16 reporter inhibition counter-screen | Drosophila S2 Gal4-VP16 UAS-luciferase, luminescence, 20 h | 310,000 compounds, 3.5% hits | Potency, µM (highest dose often 53.6 µM), for the others: at the highest dose activity, negative = inhibition, most hits filed as inhibitors | AID 2546;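 note: Gal4-VP16 expression switched on by copper sulfate through the metallothionein promoter; nearly all actives have a fitted effect of over 50% in size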
# TDP1 cell CPT – growth inhibition of DT40 Tdp1-/-;hTDP1 cells with camptothecin (screen for TDP1 inhibitors); chicken DT40 Tdp1-/-;hTDP1 cells + 20 nM CPT, ATP luminescence, 48 h; AID 686979; 420,000 compounds, 12% hits; Potency, µM (highest dose often 46.2 µM), for the others: at the top dose activity change, negative = growth inhibition, most hits filed as inhibitors; note: nearly all actives have a fitted effect of over 55% in size
#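 Cell growth measured by CellTiter-Glo luminescence after a minimum 48 h, 37 C compound exposure with 20 nM CPT in Tdp1-knockout DT40 cells stably expressing hTDP1, seeded 400/well; qHTS titration format.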
# TDP1 cell noCPT – qHTS for Inhibitors of human tyrosyl-DNA phosphodiesterase 1 (TDP1): qHTS in cells in absence of CPT. DT40 Tdp1-/- hTDP1 cells, no CPT, ATP luminescence, 48 h. Potency, µM (doses to about 46.2 µM), for inactives: at the highest dose activity change, negative = growth inhibition, hits mostly inhibitors. 420,000 compounds, 15% hits; note: nearly all actives have a fitted effect of over 55% in size
#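 Chicken DT40 Tdp1-/- cells stably complemented with human TDP1 were seeded at 400 cells/well with DMSO in place of 20 nM camptothecin. After compound pinning, cells grew at least 48 hr at 37 °C; viability read by CellTiter-Glo luminescence.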
# * marks the source's active call; other numbers are inactive results; ? = inconclusive; / = no result shown; ! = a repeat was not active; [ ] = dose if it differs, or a comment. Calls come from the whole dose curve; as a rule, active = well fitted curve in the direction sought with a large enough effect; inconclusive = small, poorly fitted or top-dose-only effect, or another doubt; inactive = no such curve, though single readings can be large; an effect the other way counts as inactive or inconclusive. % is set by controls: 0 for no effect and ±100 for the full control effect; potency is the fitted concentration of half-maximal effect.
SMILES,TDP1 inh,RORg inh,VP16 counter,TDP1 cell CPT,TDP1 cell noCPT
COc1ccc2c(c1)C(=O)[C@H](OC(=O)NCCOc1ccccc1)[C@@H](c1ccc(OC)c(Br)c1)O2,11.2%,-0.5%,-0.1%,/,/
COc1ccc(S(=O)(=O)Nc2ccc3c(c2)OCO3)cc1C(=O)O,-0.9%,-0.6%,-11.8%,5.0%,-10.3%
O=C(NC(Cc1ccccc1)C(=O)O)c1ccc(S(=O)(=O)N2CCCC2)cc1 (stereo not given),7.2%,-2.7%,2.1%,-23.3%,-2.7%
CC(C)c1ccc(CN2CCC2(C)C(=O)Nc2ccc3c(c2)OCO3)cc1 (stereo not given),/,/,/,?,8.2µM*
COc1ccccc1CNC(=O)CCCN1C(=O)COc2ccc(C)cc21,2.0%,-12.2%,-4.4%,?,-24.4%
CC(C)C[C@H]1CN([C@@H](Cc2ccccc2)CN2CCC[C@@H]2CN2C(=O)C(=O)NC[C@@H]2Cc2ccccc2)C(=O)C(=O)N1CCc1ccccc1,/,/,/,16.4µM*,16.4µM*
O=C(Nc1ccc(NC(=O)c2cccc([N+](=O)[O-])c2)cc1)c1cccc([N+](=O)[O-])c1,/,10.0%,-7.4%,-1.3%,-36.5%
CCC(=O)N1CCN(c2ccccc2NC(=O)COc2cc(C)ccc2C(C)C)CC1,1.1%,-23.9%,-12.2%,16.4µM*,23.1µM*
Cc1oc2ccc(O)c(CN3CCN(Cc4ccccc4)CC3)c2c1C(=O)Nc1ccccc1,11.0%,/,/,23.1µM*,?
Cc1ccc(C(C(=O)NC2CCCC2)N2CCCC(C)C2)cc1 (stereo not given),2.2%,1.5%,2.9%,-9.7%,?
CCn1cc(C(=O)O)c(=O)c2cnc(N3CCN(C(=S)NC(=O)c4ccccc4)CC3)nc21,0.0%,2.51µM*,0.5%,-16.3%,-10.0%
CC(C)C(C)NC(=O)COc1ccc(Sc2ccc(OCC(=O)NC(C)C(C)C)cc2)cc1 (stereo not given),5.3%,?,?,11.6µM*,8.2µM*
Nc1cccc(-c2ccc(CO)o2)c1,9.0%,?,0.7%,-33.0%,-26.8%
COc1ccccc1N1CCN(C(=O)CSc2nc3ccccc3nc2N2CCCCC2)CC1,/,-23.2%,4.1%,?,?
Nc1nnnn1CC(=O)N/N=C/c1cc([N+](=O)[O-])ccc1Cl,5.3%,-6.1%,4.6%,14.6µM*,10.3µM*
CC(=O)c1cccc(NC(=S)NCc2ccco2)c1,1.2%,-3.6%,0.6%,-19.3%,-28.6%
Cc1ccc2oc(C(=O)N(Cc3sccc3C)C3CCS(=O)(=O)C3)c(C)c2c1 (stereo not given),4.9%,/,/,5.8µM*,5.17µM*
Cc1cc(C)c(NC(=O)CCCN2C(=O)COc3ccc(C)cc32)c(C)c1,7.6%,/,/,?,16.4µM*
Cc1cccc(NC(=S)NCc2cccs2)c1C,3.8%,3.55µM*,10µM*,-7.9%,-24.9%
COC(=O)c1cnc(Oc2ccc(NC(=O)NC(=O)c3ccccc3Cl)cc2)cc1C(F)(F)F,3.8%,-9.1%,-27.5%,?,4.11µM*
COc1cccc(/C=N/n2c(-c3n[nH]c4c3CCC4)n[nH]c2=S)c1O,10.8%,?,-21.3%,-4.5%,?
S=c1[nH]nc([C@@H]2C[C@H]2c2ccccc2)n1-c1ccccc1,2.7%,2.82µM*,3.98µM*,-0.3%,-4.1%
O=C(NCC1CCCO1)C1c2ccccc2C(=O)N1C1CCCCCCC1 (stereo not given),3.9%,3.5%,-7.4%,-14.3%,-22.5%
O=C(COC(=O)c1ccccc1)Nc1ncc([N+](=O)[O-])s1,/,/,/,-1.7%,?
Cc1ccccc1-n1c([C@@H]2C[C@H]2c2ccccc2)n[nH]c1=S,3.5%,5.01µM*,?,0.7%,-21.0%
SMILES,TDP1 inh,RORg inh,VP16 counter,TDP1 cell CPT,TDP1 cell noCPT
Cc1ccc(C(C)C)c(OCCNC(=S)Nc2cccc3ccccc23)c1,11.6%,1.26µM*,3.16µM*,14.1µM*,12.6µM*
O=C(C[n+]1cc(-c2ccc(Cl)cc2)n2c1CCCCC2)c1ccccc1,1.4%,-14.5%,-2.6%,6.51µM*,6.51µM*
CN1CCC(NCCC(c2ccc(F)cc2)c2ccc(Cl)cc2)CC1 (stereo not given),/,?,?,5.8µM*,5.8µM*
O=C(NC(=S)NCc1ccco1)c1cccc(Cl)c1,9.3%,6.31µM*,8.91µM*,/,/
CCOc1ccc(-c2cn3c(n2)sc2cc(C(=O)NCCCN4CCCCC4)ccc23)cc1,-7.8%,/,/,1.64µM*,1.64µM*
COc1ccc(CNC(=O)CC2C[C@H](C(=O)N3CCOCC3)[C@@]3(C)c4[nH]c5ccccc5c4CCN3C2=O)cc1OC (stereo not given in full),1.6%,/,/,-22.2%,-15.5%
O=C(O)c1cccc(-n2cccc2/C=C2\NC(=O)N(Cc3ccc(F)cc3)C2=O)c1,?,38.9%,-17.1%,?,?
CCOc1ccc(C(=O)COC(=O)CNC(=O)C2CCCCC2)cc1,0.7%,/,/,-4.3%,-25.6%
CSCC[C@H](NS(=O)(=O)c1ccc(C)cc1)C(=O)N1CCC(C(=O)N[C@@H](C)C(=O)O)CC1,/,-7.5%,-9.9%,-15.9%,-2.2%
CCOC(=O)c1ccc(NC(=O)N2C3CCCC2CC(NC(C)=O)C3)cc1 (stereo not given),/,-16.2%,-29.2%,6.6%,-0.9%
COc1ccc2oc(C(=O)c3ccccc3)c(NC(=O)CN3CCN(C)CC3)c2c1,6.0%,?,?,-6.2%,-5.9%
CCCOc1ccc(-c2nc(SCC(=O)c3ccc(Cl)cc3)n[nH]2)cc1,4.5%,/,/,-24.3%,-22.2%
CCCCC(=O)Nc1ccc(N2CCCC2)cc1,/,/,/,-22.0%,?
Oc1ccccc1C1C=C(c2ccc3c(c2)OCO3)NC(c2cccc(Cl)c2)N1 (stereo not given),2.1%,/,/,?,12.6µM*
O=C(Nc1ccc(F)c(Cl)c1)c1ccc2c(Cl)c3c(nc2c1)CCCC3,5.9%,/,/,-10.1%,-14.9%
CCC(C)NC(=O)CSc1nc2c(sc3ccccc32)c(=O)n1CCc1ccccc1 (stereo not given),5.4%,/,/,-22.1%,-27.7%
COc1ccc(-c2cc(C(F)(F)F)nc(SCCC(=O)Nc3ccccc3F)n2)cc1,1.1%,/,/,/,/
